# Source: PubChem BioAssay (NCI)
# About 79,000 compounds went through this panel and 15% of them were active in at least one assay; those are over-represented in the sample as a whole. Unmarked numbers belong to inactive results. The source made the active and inactive calls. No stated cut-off is given here; in the data, active means growth inhibition above about 70%; inactive means the rest.
# Assays:
# [1] = NCI Yeast Anticancer Drug Screen. Data for the rad50 strain (AID 155);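 further: 0% = growth of vehicle-only cultures of the same strain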; settings: S. cerevisiae rad50 strain growth inhibition, stronger effect = higher value
# Method in brief: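 Relative growth inhibition (compound vs vehicle) was measured in yeast with a defined repair-gene alteration.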
# [2] = NCI Yeast Anticancer Drug Screen. Data for the mec2-1 strain (AID 157); settings: S. cerevisiae mec2-1 strain, stronger effect = higher value
# Method in brief: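 Compounds were applied to mec2-1 yeast cells. Their growth was then compared with that of vehicle-treated cultures to give growth inhibition.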
# [3] = NCI Yeast Anticancer Drug Screen. Data for the sgs1 mgt1 strain (AID 161);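 further: 0% = growth of cultures given vehicle only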; settings: S. cerevisiae sgs1 mgt1 strain, stronger effect = higher value
# Method in brief: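 Yeast cells carrying a defined DNA-repair defect were exposed to test compounds. Growth inhibition was measured relative to vehicle-treated controls.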
# [4] = NCI Yeast Anticancer Drug Screen. Data for the cln2 rad14 strain (AID 165);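 further: 0% = growth equal to vehicle treated cultures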; settings: S. cerevisiae cln2 rad14 strain, stronger effect = higher value
# Method in brief: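 Strain: cln2 rad14 yeast, altered in cell cycle control and DNA damage repair. Read-out: growth inhibition vs vehicle.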
# [5] = NCI Yeast Anticancer Drug Screen. Data for the bub3 strain (AID 167); settings: S. cerevisiae bub3 mutant strain, stronger effect = higher value
# Method in brief: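 Screening used yeast with an engineered genetic alteration affecting cell cycle control. Compound-exposed cultures were compared with vehicle cultures, and reduced growth was taken as inhibition.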
# [6] = NCI Yeast Anticancer Drug Screen. Data for the mlh1 rad18 strain (AID 175); settings: S. cerevisiae mlh1 rad18 strain growth inhibition, stronger effect = higher value
# Method in brief: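 A repair-deficient yeast strain is exposed to test compound, and growth is scored relative to vehicle-treated controls.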
# [7] = at 5.0 µM (retest, dose inferred, filed as 0.5)
# [8] = at 50.0 µM (retest, dose inferred, filed as 5.0)
SMILES,"growth inhibition [1, 7] [%]","growth inhibition [1, 8]",growth inhibition ([1]; at 50.0 µM),"growth inhibition [2, 7] [%]","growth inhibition [2, 8]",growth inhibition ([2]; at 50.0 µM),"growth inhibition [3, 7]","growth inhibition [3, 8]",growth inhibition ([3]; at 50.0 µM),"growth inhibition [4, 7] [%]","growth inhibition [4, 8]",growth inhibition ([4]; at 50.0 µM),"growth inhibition [5, 7] [%]","growth inhibition [5, 8]",growth inhibition ([5]; at 50.0 µM),"growth inhibition [6, 7] [%]","growth inhibition [6, 8]",growth inhibition ([6]; at 50.0 µM)
O=C1NCCCNCCCNCCCNC(=O)c2cccc1n2,32,30%,-41.7%,23,21%,-30.6%,21%,24%,-18.1%,18,28%,5.3%,23,26%,0.55%,29,26%,-15.2%
NC(=S)NNc1c([N+](=O)[O-])cnn(-c2ccccc2)c1=O,18,30%,3.85%,-28,3%,3.05%,-27%,-13%,9.7%,-9,16%,20.3%,-19,21%,-4.75%,-22,-25%,71.2% (active)
NN(c1ccccc1)c1cccc2ccccc12,2,96% (active),-16.4%,-1,97% (active),3.7%,1%,97% (active),39.1%,-4,95% (active),-23.8%,-1,96% (active),75.9% (active),1,96% (active),25.1%
C/C(CCn1[nH]c(=O)ccc1=O)=N\Nc1ccc([N+](=O)[O-])cc1[N+](=O)[O-],44,97% (active),67.3%,20,98% (active),-0.6%,27%,98% (active),19.6%,23,81% (active),24.4%,32,98% (active),25.9%,45,98% (active),73.2% (active)
O=C(c1ccc(OCC(O)CN2CCN(c3ccccc3)CC2)cc1)c1cc2ccccc2c2ccccc12 (stereo not given),13,85% (active),61%,12,78% (active),82.8% (active),17%,49%,44.6%,3,80% (active),91.5% (active),10,91% (active),89.3% (active),9,87% (active),96.2% (active)
O=C(CC(c1ccccc1)N1CCCCC1)OC1c2ccccc2-c2ccccc21 (stereo not given),-2,28%,70.1% (active),17,43%,9.35%,30%,54%,55.8%,0,23%,54.1%,-1,24%,70%,35,56%,55.8%
COc1ccc2c(c1)CN1C(CCC3c4ccccc4NC31)C2 (stereo not given),-17,16%,88.5% (active),-5,11%,72.3% (active),-5%,30%,86.7% (active),26,11%,51.3%,-35,13%,61.6%,-12,27%,90.5% (active)
COC1/C=C\OC2(C)Oc3c(C)c(O)c4c(O)c(c5[nH]c(-c6ccccc6)nc5c4c3C2=O)NC(=O)/C(C)=C\C=C\C(C)C(O)C(C)C(O)C(C)C(OC(C)=O)C1C (stereo not given),29,84% (active),88.5% (active),30,94% (active),91.1% (active),20%,88% (active),91.7% (active),44,91% (active),88.6% (active),14,89% (active),88.6% (active),19,94% (active),90% (active)
CCCCCC(C)[P+](c1ccccc1)(c1ccccc1)c1ccccc1 (stereo not given),54,98% (active),90.8% (active),48,99% (active),90.9% (active),71% (active),99% (active),90% (active),61,98% (active),90.1% (active),69,99% (active),91% (active),45,98% (active),88.5% (active)
CN(C)C(=S)/N=c1\ss/c(=N\C(=S)N(C)C)n1Cc1ccco1,-2,2%,12.2%,-2,0%,-10.7%,-2%,4%,-2.7%,-4,3%,9.1%,0,-1%,-3.05%,-1,2%,-3.15%
